# In PubChem BioAssay:
# Values joined by “and” are separate entries in the source; they are usually repeats but may differ in a detail not shown here. Equal values may be shown once. Active and inactive are the calls of the source.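 The calls were made as follows, unless noted: active = compounds whose cell count with miR-34 switched on is under 0.7 times the count with it off; inactive = the rest.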
# Columns and labels:
# [1] = compounds altering circadian rhythm period length – cell-based, LOPAC library, luminescence reporter (AID 2774; call rule not given here;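 also: values are relative to mean of DMSO wells on each plate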); conditions: circadian reporter cells, at 7 µM, actives lie on both sides
# [2] = system: Aerobactin synthetase IucA (Klebsiella pneumoniae); assay: inhibition of K. pneumoniae IucA enzyme – biochemical, Tocris library, absorbance (AID 1345561; call rule not given here;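 also: 100% = enzyme without compound and 0% = no enzyme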); conditions: purified IucA enzyme assay, absorbance (OD) read-out; stronger effect = lower value;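 tested at 8 µM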
# [3] = viability loss with induced miR-34 in A549 – imaging, A549 dox-inducible miR-34, nuclei and caspase counts, primary screen (AID 1347080); conditions: A549 miR-34 inducible, Hoechst nuclei count, 48 h
# [4] = compounds altering HSF1 focus formation in cells – imaging, Selleck Cancer Library (AID 1347162; in the data active = plate-normalised HSF1 focus index below about 0.46); conditions: human cells, HSF1 nuclear foci imaging, at 10 µM; SSMD: measured here: HSF1 foci SSMD mean; cell count: measured here: cell number; plate-normalised HSF1 focus index: stronger effect = lower value
# [5] = galactose survival enhancers in mitochondrial complex I cybrids – cell-based, galactose medium, ATP luminescence, primary screen (AID 1645843;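 active = z-score of at least 1.8 in each of two replicates, scored against plate mean and spread of sample wells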;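 also: positive z means more ATP and so rescue of galactose-driven cybrid death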); conditions: complex I mutant cybrid cells, 72 h, stronger effect = higher value
# [6] = MELAS cybrid and Rieske KO viability enhancers – cell-based, MELAS cybrids, Rieske KO mouse fibroblasts, CellTiter-Glo, primary screen (AID 1508586;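 active = mean z-score across replicates of 1.96 or higher in either the MELAS or the Rieske mutant cell line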;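 also: z relative to plate mean and SD of compound and empty wells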); conditions: low glucose
# [7] = chitosan synthesis blockers in C. neoformans – flow cytometry, Cibacron Brilliant Red staining (AID 1347148; call rule not given here;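 also: compound exposure lasted three days at 37 degrees C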); conditions: Cryptococcus neoformans chitosan, stronger effect = lower value; at 10 µM unless noted
# [8] = compounds altering viability of human ES cells (AID 493140; call rule not given here;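 also: cells exposed to compounds for four days before counting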); conditions: human embryonic stem cell survival screen; stronger effect = higher value
# [9] = P. berghei load reduction in hepatocytes – cell-based, HepG2, luciferase luminescence, HepG2 viability, primary screen (AID 624349; in the data active = parasite load remaining mostly below about 12%, no sharp cut-off; inactive = mostly above about 10%;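 also: 100% = mean of DMSO negative control wells on the same plate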); conditions: P. berghei liver stage in HepG2, luciferase luminescence, concentration not given here; parasite load remaining: stronger effect = lower value; viability: measured here: HepG2 viability without parasites
# [10] = target: Mitogen-activated protein kinase 7 (Homo sapiens) (UniProt Q13164); assay: Gal4-ERK5 driven luciferase induction – cell-based, HTS, primary screen (AID 1508626;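 active = luciferase signal above three times the same-plate solvent-only control wells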;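 also: luciferase driven by Gal4-ERK5 fusion binding five Gal4 sites before minimal TATA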); conditions: HeLa Gal4-ERK5 transactivation, 18 h, at 5 µM, stronger effect = higher value
# Mitogen-activated protein kinase 7 (Homo sapiens), sequence (Q13164 whole entry, looked up, the tested form may be a part): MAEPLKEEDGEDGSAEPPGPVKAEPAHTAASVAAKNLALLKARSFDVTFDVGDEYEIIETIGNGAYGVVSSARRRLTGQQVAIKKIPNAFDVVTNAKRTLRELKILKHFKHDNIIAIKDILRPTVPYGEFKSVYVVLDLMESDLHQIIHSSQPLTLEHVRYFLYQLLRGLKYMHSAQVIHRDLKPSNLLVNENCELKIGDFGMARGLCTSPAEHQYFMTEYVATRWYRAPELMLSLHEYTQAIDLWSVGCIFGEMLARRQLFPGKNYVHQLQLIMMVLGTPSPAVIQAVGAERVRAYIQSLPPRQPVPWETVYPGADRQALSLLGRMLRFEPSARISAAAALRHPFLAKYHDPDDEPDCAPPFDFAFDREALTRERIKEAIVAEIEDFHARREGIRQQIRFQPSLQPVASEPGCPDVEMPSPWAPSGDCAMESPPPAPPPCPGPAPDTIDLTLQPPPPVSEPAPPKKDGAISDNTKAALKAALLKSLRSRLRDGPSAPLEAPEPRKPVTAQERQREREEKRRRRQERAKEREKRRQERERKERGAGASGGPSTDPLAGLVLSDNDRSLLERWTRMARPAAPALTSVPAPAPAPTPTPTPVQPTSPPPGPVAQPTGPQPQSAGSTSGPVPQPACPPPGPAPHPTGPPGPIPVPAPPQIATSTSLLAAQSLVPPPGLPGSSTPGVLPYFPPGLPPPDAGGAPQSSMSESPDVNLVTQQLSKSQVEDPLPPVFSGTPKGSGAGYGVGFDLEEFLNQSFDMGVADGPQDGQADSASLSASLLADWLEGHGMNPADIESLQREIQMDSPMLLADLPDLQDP
# [11] = blockers of cellular phospholipid synthesis – cell-based, LOPAC library, screen 4, primary screen (AID 1347384; call rule not given here); conditions: animal cells, phospholipid biosynthesis inhibition screen; at 10 µM
# [12] = stronger effect = lower value, cell number ratio, induced over uninduced
# [13] = measured here: relative caspase fold change +Dox/-Dox
# [14] = measured here: total cells with miR-34 induction, stronger effect = lower value
# [15] = measured here: total cells without miR-34 induction
# [16] = MELAS cybrid survival, CellTiter-Glo 48 h, stronger effect = higher value
# [17] = Rieske KO mouse fibroblast survival, CellTiter-Glo 72 h
structure (smiles),measurement,setting,value
CN(C)CCCCSC(=N)N,period change,[1],0.15 h (inactive)
same,remaining activity,[2],110% (inactive)
same,fold change,[3]; [12],0.981 (inactive)
same,fold change,[3]; [13],0.637
same,cell count,[3]; [14],8600
same,cell count,[3]; [15],8770
same,SSMD,[4],1.03
same,cell count,[4],6740
same,plate-normalised HSF1 focus index,[4],1.06 (inactive)
same,z-score,[5],0.38 (inactive)
Cc1ccc(Sc2cncc3sc(C(N)=O)cc23)cc1,remaining activity,[2],99.8% (inactive)
same,fold change,[3]; [12],0.867 (inactive) and 0.873 (inactive)
same,fold change,[3]; [13],2.32 and 1.58
same,cell count,[3]; [14],7640 and 7700
same,cell count,[3]; [15],8800 and 8820
same,z-score,[6]; [16],-0.504 (inactive)
same,z-score,[6]; [17],-0.347
same,z-score,[5],-0.625 (inactive)
COC(=O)C1=C(C)NC(C)=C(C(=O)OCCCN2CCC(c3ccccc3)(c3ccccc3)CC2)[C@H]1c1cccc([N+](=O)[O-])c1,remaining activity,[2],116% (inactive)
same,fold change,[3]; [12],0.98 (inactive)
same,fold change,[3]; [13],1.09
same,cell count,[3]; [14],562
same,cell count,[3]; [15],574
same,fold fluorescence,[7],5.27 [at 82 µM] (inactive)
same,SSMD,[4],-1.25
same,cell count,[4],6310
same,plate-normalised HSF1 focus index,[4],0.927 (inactive)
same,z-score,[5],-0.83 (inactive)
COc1ccc(-n2[nH]c3c4c(ncc3c2=O)CCCCC4)cc1,remaining activity,[2],115% (inactive)
same,fold change,[3]; [12],0.906 (inactive)
same,fold change,[3]; [13],1.8
same,cell count,[3]; [14],8550
same,cell count,[3]; [15],9440
same,z-score,[5],2.12 (active)
Cc1cc(F)c(Nc2ncnc3cc(OCc4ccccc4)ccc23)cc1O,remaining activity,[2],105% (inactive)
same,fold change,[3]; [12],0.94 (inactive) and 0.947 (inactive)
same,fold change,[3]; [13],0.62 and 2.22
same,cell count,[3]; [14],7080 and 7020
same,cell count,[3]; [15],7530 and 7420
same,z-score,[6]; [16],0.202 (inactive)
same,z-score,[6]; [17],0.0931
same,z-score,[5],1.85 (inactive)
CCN(CC)CCOC(=O)C1(c2ccc([N+](=O)[O-])cc2)CCCC1,survival,[8],10.9 (inactive)
same,parasite load remaining,[9],105% (inactive)
same,viability,[9],84.2%
same,remaining activity,[2],78.5% (inactive)
same,fold change,[3]; [12],0.929 (inactive) and 1.02 (inactive)
same,fold change,[3]; [13],1.89 and 0.688
same,cell count,[3]; [14],8310 and 8650
same,cell count,[3]; [15],8940 and 8460
same,z-score,[6]; [16],0.368 (inactive)
same,z-score,[6]; [17],-0.484
same,z-score,[5],-1.09 (inactive)
CCCCN1CCC(CCC(=O)c2cc(Cl)c(N)cc2OC)CC1,remaining activity,[2],95.7% (inactive)
same,fold change,[3]; [12],0.973 (inactive)
same,fold change,[3]; [13],1.12
same,cell count,[3]; [14],8560
same,cell count,[3]; [15],8800
same,z-score,[5],-0.48 (inactive)
CC(=O)O[C@@H]1C[C@H]2C(C)(C)C(=O)C=C[C@]2(C)[C@H]2CC[C@@]3(C)[C@H](c4ccoc4)OC(=O)[C@H]4O[C@]43[C@@]21C,remaining activity,[2],103% (inactive)
same,fold change,[3]; [12],0.935 (inactive)
same,fold change,[3]; [13],1.22
same,cell count,[3]; [14],4410
same,cell count,[3]; [15],4720
same,luciferase signal,[10],96 AU (inactive)
same,z-score,[5],-0.435 (inactive)
CCCCCCCCCCCCCCCCn1cc[n+](Cc2ccccc2)c1C,parasite load remaining,[9],41.6% (inactive)
same,viability,[9],156%
same,remaining activity,[2],93.9% (inactive)
same,fold change,[3]; [12],0.951 (inactive) and 0.701 (inactive)
same,fold change,[3]; [13],0.478 and 0.77
same,cell count,[3]; [14],1020 and 275
same,cell count,[3]; [15],1080 and 392
same,z-score,[6]; [16],0.978 (inactive)
same,z-score,[6]; [17],-3.72
same,z-score,[5],-0.7 (inactive)
Cc1ccc(S(=O)(=O)NCc2ccccc2)cc1,remaining activity,[2],121% (inactive)
same,fold change,[3]; [12],0.861 (inactive)
same,fold change,[3]; [13],0.767
same,cell count,[3]; [14],8330
same,cell count,[3]; [15],9670
same,z-score,[5],-0.21 (inactive)
Cc1cc2nc3c(=O)[nH]c(=O)nc-3n(C)c2cc1C=O,remaining activity,[2],110% (inactive)
same,fold change,[3]; [12],1.04 (inactive)
same,fold change,[3]; [13],1.31
same,cell count,[3]; [14],8790
same,cell count,[3]; [15],8430
same,z-score,[5],-0.69 (inactive)
COc1cc2ncnc(Nc3ccc(Cl)cc3F)c2cc1OC,remaining activity,[2],98.6% (inactive)
same,fold change,[3]; [12],0.989 (inactive) and 1 (inactive)
same,fold change,[3]; [13],0.8 and 1.6
same,cell count,[3]; [14],5840 and 6100
same,cell count,[3]; [15],5900 and 6080
same,z-score,[6]; [16],-0.209 (inactive)
same,z-score,[6]; [17],-0.0991
same,z-score,[5],0.365 (inactive)
CN(Cc1ccccc1)C(=O)[C@H](Cc1ccc2ccccc2c1)NC(=O)[C@@H]1C[C@@H](O)CN1C(=O)c1cn(C)c2ccccc12,remaining activity,[2],102% (inactive)
same,fold change,[3]; [12],0.957 (inactive)
same,fold change,[3]; [13],1.21
same,cell count,[3]; [14],6080
same,cell count,[3]; [15],6350
same,z-score,[5],3.41 (active)
O=C(O)c1cc(Oc2ccc([N+](=O)[O-])cc2)cc(Oc2ccc([N+](=O)[O-])cc2)c1,remaining activity,[2],113% (inactive)
same,fold change,[3]; [12],0.979 (inactive)
same,fold change,[3]; [13],0.988
same,cell count,[3]; [14],8410
same,cell count,[3]; [15],8600
same,z-score,[5],1.39 (inactive)
N=C(N)SCCc1ccc(OCc2ccc([N+](=O)[O-])cc2)cc1,remaining activity,[2],106% (inactive)
same,fold change,[3]; [12],0.959 (inactive)
same,fold change,[3]; [13],0.93
same,cell count,[3]; [14],5550
same,cell count,[3]; [15],5790
same,outcome,[11],inactive
same,z-score,[5],-0.76 (inactive)
CCc1ccccc1OC[C@@H](O)CN[C@H]1CCCc2ccccc21,remaining activity,[2],106% (inactive)
same,fold change,[3]; [12],0.986 (inactive)
same,fold change,[3]; [13],0.799
same,cell count,[3]; [14],4870
same,cell count,[3]; [15],4940
same,z-score,[5],-0.74 (inactive)
Cc1nn(-c2ccccc2)c(C)c1/C=N/N1CCN(Cc2ccccc2)CC1,remaining activity,[2],122% (inactive)
same,fold change,[3]; [12],1.03 (inactive)
same,fold change,[3]; [13],0.466
same,cell count,[3]; [14],8730
same,cell count,[3]; [15],8510
same,SSMD,[4],3.26
same,cell count,[4],6930
same,plate-normalised HSF1 focus index,[4],1.18 (inactive)
same,z-score,[5],-0.095 (inactive)
CC(=O)OCCNC(=O)c1cccnc1,remaining activity,[2],106% (inactive)
same,fold change,[3]; [12],0.936 (inactive)
same,fold change,[3]; [13],0.614
same,cell count,[3]; [14],9480
same,cell count,[3]; [15],10100
same,z-score,[5],0.15 (inactive)
O=C(Nc1c(-c2cccs2)nc2ccccn12)c1ccc(Cl)cc1,remaining activity,[2],108% (inactive)
same,fold change,[3]; [12],0.889 (inactive)
same,fold change,[3]; [13],0.893
same,cell count,[3]; [14],8490
same,cell count,[3]; [15],9560
same,z-score,[5],1.35 (inactive)
COc1cc(NC(=O)c2ccccn2)ccc1Cl,remaining activity,[2],122% (inactive)
same,fold change,[3]; [12],1.03 (inactive) and 0.942 (inactive)
same,fold change,[3]; [13],0.59 and 1.55
same,cell count,[3]; [14],7300 and 8170
same,cell count,[3]; [15],7110 and 8670
same,z-score,[6]; [16],0.202 (inactive)
same,z-score,[6]; [17],0.293
same,z-score,[5],1.19 (inactive)
COc1ccc(CC(=O)NC(/N=C(\NC#N)Nc2cccc3ncccc23)C(C)(C)C)cc1OC (stereo unspecified),remaining activity,[2],122% (inactive)
same,fold change,[3]; [12],0.95 (inactive)
same,fold change,[3]; [13],1.31
same,cell count,[3]; [14],9530
same,cell count,[3]; [15],10000
same,z-score,[5],0.08 (inactive)
